Article PMC7819943, “Rice protein-binding microarrays: a tool to detect cis-acting elements near promoter regions in rice”
Whole data set: some 68,000 sequences, median “fluorescence intensity (a.u.)” near 9,100, cut for the highest 2% near 16,000. The sample as a whole holds a higher share of the highest values than the screen did.

target: OsWRKY34 (Oryza sativa, UniProt Q0JBA9 1-250); assay: protein-binding microarray (RPBM); PBS, 2% BSA, 51.3 ng/ul salmon testes DNA, 50 uM zinc acetate, 200 nM TF, 25 C, 1 h; high values mean tight binding; conditions: protein: recombinant; tags: N-terminal polyhistidine and DsRed monomer fusion (pET32a); label: CyDye5-dUTP incorporated in the synthesized complementary strand; 3' TTTTT single-stranded linker to array surface; dsDNA, one strand shown
Sequence (Q0JBA9 entry or part of it): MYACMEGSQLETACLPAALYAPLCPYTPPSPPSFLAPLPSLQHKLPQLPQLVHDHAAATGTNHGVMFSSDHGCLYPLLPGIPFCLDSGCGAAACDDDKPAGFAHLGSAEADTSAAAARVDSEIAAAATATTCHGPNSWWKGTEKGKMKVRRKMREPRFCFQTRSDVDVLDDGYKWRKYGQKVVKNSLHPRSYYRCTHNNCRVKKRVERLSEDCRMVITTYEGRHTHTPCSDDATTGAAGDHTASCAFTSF
Procedure, shortened: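 In PBS with 2% BSA, salmon testes DNA and 50 µM zinc acetate, 200 nM protein was incubated on a custom Agilent array at 25 °C for 1 h and then washed off. The array had been made double-stranded by primer extension with Cy5-dUTP and blocked with 2% BSA. The proteins were transcription factors fused N-terminally to polyhistidine and DsRed, expressed in E. coli BL21-CodonPlus and purified on Ni–NTA. The binding signal is per-feature fluorescence intensity (arbitrary units) from an Axon 4000B scanner.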

Row | Sequence | binding signal
1 | CGATGTGATTTAGTGAAAAATTTTAGGGTGGGCTAAACAGCGGAGTCACCTAGTGCAG | 11500 fluorescence intensity (a.u.)
2 | TGGCAGGGTTGCATGGTTCTGGAGGGCGGGCTGTTATATTCGGAGTCACCTAGTGCAG | 13500 fluorescence intensity (a.u.)
3 | GGGATCTGAGGCGCGTTTCTTAATTTGCCTTCTCTTTGAGCGGAGTCACCTAGTGCAG | 9220 fluorescence intensity (a.u.)
4 | GGGTGAGTGCGCGTGCGTTGTGAGTGTTTGTATTGTACTGCGGAGTCACCTAGTGCAG | 9790 fluorescence intensity (a.u.)
5 | CGGCTCGGCTCGGCTCGCGCGGCGGCGGCGGCGGGGCGGCCGGAGTCACCTAGTGCAG | 8890 fluorescence intensity (a.u.)
6 | TTGTTGCAGCCTCGCAGTAAGATTCCTTGTTTTTCTTAGCCGGAGTCACCTAGTGCAG | 8620 fluorescence intensity (a.u.)
7 | TTTTAAGTATAATTTCTCTATAATTTGACAATGTGGTGCTCGGAGTCACCTAGTGCAG | 8550 fluorescence intensity (a.u.)
8 | TGGGAGTGTTGTTATTCTCGTGCGCGTTGTGGTTAGTGGGCGGAGTCACCTAGTGCAG | 9630 fluorescence intensity (a.u.)
9 | TTCTCTTTTTCTTTTTATTTTTTCGTTCTCGTCGCCGCCGCGGAGTCACCTAGTGCAG | 8330 fluorescence intensity (a.u.)
10 | TTTAACACATGTTTGACCGTTCGTCTTATTCAAAAACTTTCGGAGTCACCTAGTGCAG | 10900 fluorescence intensity (a.u.)
11 | ATACTACCTCCGTTTTTTAATAGATGACGTCGTTGACTTTCGGAGTCACCTAGTGCAG | 14600 fluorescence intensity (a.u.)
12 | GCCGTTGACTTTTTCTCACATATTTGACCATTCGTCTTATCGGAGTCACCTAGTGCAG | 45300 fluorescence intensity (a.u.)
13 | GATCTGACCGGATTTTGCGGTGGGGTTTTCTTTTTTGGGTCGGAGTCACCTAGTGCAG | 12200 fluorescence intensity (a.u.)
14 | ACTTCACCGGTTTCCGGCGTCCGGCGCGGCGCCTGCAGAACGGAGTCACCTAGTGCAG | 9530 fluorescence intensity (a.u.)
15 | CTCTTTTCTTTCTTTTCTTTTCCTTTCTTTTTCCTTTCTTCGGAGTCACCTAGTGCAG | 8540 fluorescence intensity (a.u.)
16 | CATTTAATCTCCTCGTTACCGCTCAATTAACGCACCGATTCGGAGTCACCTAGTGCAG | 8880 fluorescence intensity (a.u.)
17 | GATTTCTTTGTTGATTTTATTGGTTTTCTCCTAATCTTGCCGGAGTCACCTAGTGCAG | 8820 fluorescence intensity (a.u.)
18 | ACTTTGCTGCCTATTGTAGATTTGTTATAACGTAGTTACTCGGAGTCACCTAGTGCAG | 10400 fluorescence intensity (a.u.)
19 | GTATTATGGGTGGAGGCGGGCGGCTGAGCTGTTCCTGGGCCGGAGTCACCTAGTGCAG | 8880 fluorescence intensity (a.u.)
20 | CCCTCCCGTCAGTTGACCGTTAGTTGACCGTGTATTTTCTCGGAGTCACCTAGTGCAG | 12200 fluorescence intensity (a.u.)
21 | GTCATCTTTGTTTGAGTCGGTTTTTAATTTTGTTTGCTTTCGGAGTCACCTAGTGCAG | 17700 fluorescence intensity (a.u.)
22 | GTTAACTTGCTTATATGGTACTAGAAGAAAAACTTAATGGCGGAGTCACCTAGTGCAG | 64900 fluorescence intensity (a.u.)
23 | TTGCAAAATTTAAAATTATGTTGTCATTGTAATATATTTTCGGAGTCACCTAGTGCAG | 8440 fluorescence intensity (a.u.)
24 | CCGCTCTCCTACTGCTCGGCCAACCAGTCATGCACACATACGGAGTCACCTAGTGCAG | 8790 fluorescence intensity (a.u.)
25 | GTCTCATGTCACACTCACGTAGCTATATTTTTTATATTATCGGAGTCACCTAGTGCAG | 9120 fluorescence intensity (a.u.)
26 | GTGGGTGGGATCCAGGAAGATTTTAAGCTGACTGCTGCGGCGGAGTCACCTAGTGCAG | 8510 fluorescence intensity (a.u.)
27 | TCCCCATCTCCGCCGCAGCCCTCGTCGTCGTCCTCGTCCTCGGAGTCACCTAGTGCAG | 18900 fluorescence intensity (a.u.)

Row | Sequence | binding signal
28 | TTTTTTTTCTTTCTGTTCTGTTTCTGTTGAGAAACAAAGACGGAGTCACCTAGTGCAG | 8450 fluorescence intensity (a.u.)
29 | CCTCGACCGTCCCCAACCGACGACCCCGTGGTCACGCTCCCGGAGTCACCTAGTGCAG | 10900 fluorescence intensity (a.u.)
30 | TCTATATTGCTATTTTCATTTTAAAACTATTTCTTGCCACCGGAGTCACCTAGTGCAG | 10300 fluorescence intensity (a.u.)
31 | GCGTGTGTTGTGAGATGTATTATGTTGTGCTTTGTATTTTCGGAGTCACCTAGTGCAG | 14900 fluorescence intensity (a.u.)
32 | TTACAACAAAACTAAGTAGGGGTGGGTATTTGCAACAAAACGGAGTCACCTAGTGCAG | 17600 fluorescence intensity (a.u.)
33 | ATCTCTAATTCTATTGGGTGCATGTATTGTACTATTTATTCGGAGTCACCTAGTGCAG | 9280 fluorescence intensity (a.u.)
34 | CCAACCACTCCATCATCATTCGCAATCCAATCTCGCTCTTCGGAGTCACCTAGTGCAG | 9230 fluorescence intensity (a.u.)
35 | CTGTTGTTCTGTATATTGTGGTGGGTGTTGATTTGCGGGTCGGAGTCACCTAGTGCAG | 12800 fluorescence intensity (a.u.)
36 | GGCGGCGGCGGCGGCGGAGGTTGGGAAGGAGAGGGAGGGGCGGAGTCACCTAGTGCAG | 11800 fluorescence intensity (a.u.)
37 | CACGATGATTGTTGCTGCACCATAGTCTCCATGTGTGTACCGGAGTCACCTAGTGCAG | 8410 fluorescence intensity (a.u.)
38 | CTCACTTGACCGTGAACAGCACTCACTTGATTTGTACTTTCGGAGTCACCTAGTGCAG | 10000 fluorescence intensity (a.u.)
39 | GTTGTATAGGTTGGTTTTTTATGTATGACGCCGTTGACTTCGGAGTCACCTAGTGCAG | 17100 fluorescence intensity (a.u.)
40 | TCTATTTTATTTGGGTGGGGATAGTTTTAGTGGGAATTTGCGGAGTCACCTAGTGCAG | 24200 fluorescence intensity (a.u.)
41 | TACTGGTCGTCTGGTCTACTCCGTCTCTCCTCTTCTCTCCCGGAGTCACCTAGTGCAG | 12200 fluorescence intensity (a.u.)
42 | TTGTTGTAAAGCTTATGGGTCTACTTTCATATGGTTTTGGCGGAGTCACCTAGTGCAG | 64100 fluorescence intensity (a.u.)
43 | GTGGGTTTCTAGCATCATAGGGGTATTGTAGTAACTTCCTCGGAGTCACCTAGTGCAG | 17400 fluorescence intensity (a.u.)
44 | TTGGTTGGTTGGTTATACAAAGACGCTACGAGTCCGGGAACGGAGTCACCTAGTGCAG | 12400 fluorescence intensity (a.u.)
45 | GTCTTTTGATGCGACGCGATGTGACTCGCCCGACCCAACTCGGAGTCACCTAGTGCAG | 8940 fluorescence intensity (a.u.)
46 | TTCACACCGTCGTATTTGCCACTTTACTGACGCTCGAAGCCGGAGTCACCTAGTGCAG | 8060 fluorescence intensity (a.u.)
47 | CTCCTCAGCTAGTTGCTTGTCCCACACCACATCTTTCTTTCGGAGTCACCTAGTGCAG | 12900 fluorescence intensity (a.u.)
48 | GATGGATGGGGTGGGGACTGGGGATGGATGGAGGCGGCGGCGGAGTCACCTAGTGCAG | 21300 fluorescence intensity (a.u.)
49 | TGTTTGCACCTTATTACGGTTCTGCGCGCTCTCTCTCTCGCGGAGTCACCTAGTGCAG | 8560 fluorescence intensity (a.u.)
50 | TTTTAATGTATGACGCTGTTGACTTTTTATCCAACGTTTGCGGAGTCACCTAGTGCAG | 16400 fluorescence intensity (a.u.)
51 | GGCCTCATTCTGGGATCGTTTTATGGTGGGGTTATCGTTACGGAGTCACCTAGTGCAG | 20600 fluorescence intensity (a.u.)
52 | GGGGAAATTTTCACGAGGGAGAGGGAGGGGAGGGATATTTCGGAGTCACCTAGTGCAG | 23200 fluorescence intensity (a.u.)
53 | GGTTTGGAGGCGGAGGTGGCGCTGGAGGAGGCGGCGGTCTCGGAGTCACCTAGTGCAG | 9970 fluorescence intensity (a.u.)
54 | GACTGATTTGTTTTTTTTTTCTCCCGGTTTTTTCGACGGACGGAGTCACCTAGTGCAG | 9270 fluorescence intensity (a.u.)
